# From PubChem BioAssay (NCATS)
# Results filed as inconclusive are left out. Where a call stands in place of a potency, no number is given. Active and inactive are the calls of the source. The call rests on the fitted dose curve; in most records, active means well fitted curve in the direction sought with a large enough effect; inconclusive means small, poorly fitted or top-dose-only effect, or another doubt; inactive means no such curve, though single readings can be large; an effect the other way counts as inactive or inconclusive.
# Assay: qHTS assay for measurement of the activity of small molecule inhibitors on Zika virus induced Caspase-3 activity in human astrocytoma cells (AID 1224859)
# Conditions: SNB-19 ZIKV-induced caspase-3/7, luminescence, 6 h; series mostly up to 45.7 µM
# Procedure, shortened: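 Compound added 1 h pre-infection; ZIKV 2 FFU/cell on SNB-19 cells, 6 h, 37 C/5% CO2. Caspase-Glo 3/7 luminescence; values as % inhibition of ZIKV-induced caspase activity.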
row,Structure (SMILES),outcome
1,C=CCN1CC[C@]23c4c5ccc(O)c4O[C@H]2/C(=N/NC(=O)c2ccccc2)CC[C@@]3(O)[C@H]1C5,inactive
2,C[N+](C)(C)CC#CCOC(=O)Nc1cccc(Cl)c1,inactive
3,COc1ccc2c(c1)c(CCN1CCOCC1)c(C)n2C(=O)c1cccc(Cl)c1Cl,inactive
4,N#C/C(=C/c1ccc(O)c(O)c1)C(N)=S,inactive
5,NC(N)=Nc1ccc2[nH]c3c(c2c1)C[C@@]1(O)[C@H]2Cc4ccc(O)c5c4[C@@]1(CCN2CC1CC1)[C@H]3O5,inactive
6,CCCSP(=O)(OCC)SCCC,inactive
7,CCCn1c(C)c(C(=O)c2ccc3ccccc3c2)c2ccccc21,inactive
8,O=C(O)c1cc[c]([Hg][Cl])cc1,inactive
9,C=CCN(C1=NCCN1)c1c(Cl)cccc1Cl,inactive
10,CCCCCCC(C)(C)c1ccc([C@@H]2C[C@H](O)CC[C@H]2CCCO)c(O)c1,inactive
11,CCCN(CCC)CCc1c[nH]c2ccc(C(N)=O)cc12,inactive
12,CN1CC[C@@]2(C)c3cc(O)ccc3N(C)C12 (stereo not given in full),inactive
13,COc1cc(CC(C)N)c(OC)cc1I (stereo not given),inactive
14,CCN1C[C@@]2(COC)C3[C@@H](OC)C4[C@@H]1C3([C@@H]1C[C@]3(O)[C@H](OC(=O)c5ccccc5)[C@@H]1[C@]4(OC(C)=O)[C@@H](O)[C@@H]3OC)[C@H](OC)C[C@H]2O,inactive
15,COc1ccc(CNC(=O)/C=C/c2ccc3[nH]cc(CCN(C)C)c3c2)cc1,inactive
16,N[C@@H](CCl)C(=O)O,inactive
17,CC(C)(O)[C@@H]1C2OC(=O)[C@@H]1[C@]1(O)C[C@H]3O[C@]34C(=O)O[C@H]2[C@]14C (tested in a mixture with another compound),inactive

# Assay: qHTS assay to identify small molecule inhibitors of chordoma cells - UCH-1 (AID 1259355); further: nearly all actives have a fitted effect of over 55% in size; further: potency means the concentration at half of the fitted maximal effect
# Conditions: UCH-1 chordoma viability, CellTiter-Glo, 48 h, combination; series mostly up to 46.1 µM
# Procedure, shortened: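 Cells (800/well) were seeded and left overnight at 37 C, 5% CO2, then treated with drugs at 15 concentrations plus a combination mix of auranofin, camptothecin, doxorubicin, rubitecan and topotecan. Viability after 48hr was read by CellTiter-Glo luminescence.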
row,Structure (SMILES),Potency
1,C[CH2][Hg][S]c1ccccc1C(=O)O,3.16 µM (active)
2,CC(C)[C@@]1(NC(=O)[C@@H]2C[C@@H]3c4cccc5[nH]cc(c45)C[C@H]3N(C)C2)O[C@@]2(O)[C@@H]3CCCN3C(=O)[C@H](Cc3ccccc3)N2C1=O,inactive
3,C=CCN(C1=NCCN1)c1c(Cl)cccc1Cl,inactive
4,O=P(O)(O)C(Cl)(Cl)P(=O)(O)O,inactive

# Assay: qHTS assay to identify small molecule inhibitors of chordoma cells - UCH-2 (AID 1259356); further: potency means the concentration at half of the fitted maximal effect
# Conditions: UCH-2 chordoma viability, CellTiter-Glo ATP luminescence, 48 h; series mostly up to 46.1 µM
row,Structure (SMILES),Potency
1,C[CH2][Hg][S]c1ccccc1C(=O)O,3.66 µM (active)
2,CC(C)[C@@]1(NC(=O)[C@@H]2C[C@@H]3c4cccc5[nH]cc(c45)C[C@H]3N(C)C2)O[C@@]2(O)[C@@H]3CCCN3C(=O)[C@H](Cc3ccccc3)N2C1=O,inactive
3,C=CCN(C1=NCCN1)c1c(Cl)cccc1Cl,inactive
4,O=P(O)(O)C(Cl)(Cl)P(=O)(O)O,inactive
